Source: PMC4336329 (PLoS ONE, 2015)
In all, about 310,000 compounds went through this assay and about 14,000 (4.5%) showed an effect of 50% or more. The effect is printed as a negative number. What follows is part of a selection rich in strong results, with near analogues and random picks from the rest.
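Also: peak tail current of the secondary pulse compared with the same well before compound.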

What follows are molecules tested against human ether-à-go-go-related gene (hERG) potassium channel (human, UniProt Q12809) (assay: primary screen, population patch clamp on CHO cells stably expressing hERG; higher = less effect of the substance).
human ether-à-go-go-related gene (hERG) potassium channel, sequence (Q12809 whole entry, looked up): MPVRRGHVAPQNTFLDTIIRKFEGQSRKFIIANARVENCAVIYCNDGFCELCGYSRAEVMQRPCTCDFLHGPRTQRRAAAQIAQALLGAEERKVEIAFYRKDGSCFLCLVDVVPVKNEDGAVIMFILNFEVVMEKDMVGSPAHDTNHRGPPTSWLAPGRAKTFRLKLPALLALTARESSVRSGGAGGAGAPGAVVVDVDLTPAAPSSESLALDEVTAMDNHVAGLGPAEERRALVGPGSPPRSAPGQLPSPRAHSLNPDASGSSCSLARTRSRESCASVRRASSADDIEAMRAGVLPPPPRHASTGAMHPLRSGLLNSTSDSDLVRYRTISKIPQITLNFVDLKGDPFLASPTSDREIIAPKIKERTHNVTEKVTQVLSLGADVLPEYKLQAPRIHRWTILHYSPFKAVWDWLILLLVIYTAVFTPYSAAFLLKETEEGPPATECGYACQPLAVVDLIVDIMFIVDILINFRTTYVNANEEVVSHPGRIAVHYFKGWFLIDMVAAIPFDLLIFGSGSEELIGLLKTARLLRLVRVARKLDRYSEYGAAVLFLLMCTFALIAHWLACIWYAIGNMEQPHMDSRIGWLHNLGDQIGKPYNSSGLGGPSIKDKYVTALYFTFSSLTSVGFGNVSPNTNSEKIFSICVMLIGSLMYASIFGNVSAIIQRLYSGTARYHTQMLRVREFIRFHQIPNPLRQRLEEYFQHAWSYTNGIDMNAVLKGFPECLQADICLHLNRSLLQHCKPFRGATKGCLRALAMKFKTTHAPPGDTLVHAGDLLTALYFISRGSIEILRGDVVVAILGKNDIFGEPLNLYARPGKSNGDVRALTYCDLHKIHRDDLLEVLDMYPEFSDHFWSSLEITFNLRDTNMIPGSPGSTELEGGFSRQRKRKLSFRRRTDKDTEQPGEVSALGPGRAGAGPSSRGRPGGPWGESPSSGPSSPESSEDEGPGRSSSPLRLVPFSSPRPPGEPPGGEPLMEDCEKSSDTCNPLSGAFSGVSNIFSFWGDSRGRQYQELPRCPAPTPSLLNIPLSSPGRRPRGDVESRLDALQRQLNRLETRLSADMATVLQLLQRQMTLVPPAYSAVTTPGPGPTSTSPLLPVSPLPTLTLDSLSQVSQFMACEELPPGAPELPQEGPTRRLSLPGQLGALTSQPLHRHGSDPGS
`Oc1ccc(CN2CCc3ccccc3C2)c2cccnc12` was tested, and the “hERG current change (%, negative = inhibition) at 10uM” value was -48.8%.
For `COC(/C=C/Nc1ccc(OC)cc1)=C(C#N)C#N`, the “hERG current change (%, negative = inhibition) at 10uM” value was -59.9%.
For `COc1ccccc1N1CCN(C(=O)c2ccc(Cn3c(=S)[nH]c4cc5c(cc4c3=O)OCO5)cc2)CC1`, the “hERG current change (%, negative = inhibition) at 10uM” value was 21.3%.
In the case of `O=C(N/N=C/c1ccc([N+](=O)[O-])s1)c1cccnc1`, the “hERG current change (%, negative = inhibition) at 10uM” value was 5.77%.
With `Cc1cccc(N2CCN(Cc3ccc4c(c3)OCO4)CC2)c1C` the “hERG current change (%, negative = inhibition) at 10uM” value was 3.83%.
With `COc1ccc(C)cc1Nc1n[n+](-c2ccccc2)c(-c2c(Cl)cccc2Cl)s1.[Cl-]` the “hERG current change (%, negative = inhibition) at 10uM” value was -55.9%.
For `COCCNC(=O)[C@H](CSCc1ccccc1)N1Cc2ccccc2C1=O`, the “hERG current change (%, negative = inhibition) at 10uM” value was -42.6%.
`CCc1ccc(-c2nn(-c3ccccc3C)cc2C(=O)N2CCN(C3CCS(=O)(=O)C3)CC2)cc1` (stereo not drawn) was tested, and the “hERG current change (%, negative = inhibition) at 10uM” value was -1.98%.
In the case of `Cc1ccc(CN(C)Cc2cc(=O)oc3cc(C)c(Cl)cc23)cc1`, the “hERG current change (%, negative = inhibition) at 10uM” value was 14.9%.
In the case of `CCN(CC)CCCN1C(=O)c2oc3ccccc3c(=O)c2C1c1cc(OC)ccc1OC` (stereo not drawn), the “hERG current change (%, negative = inhibition) at 10uM” value was -13%.
With `O=C(c1cc(-c2ccccc2)nc2ccccc12)N1CCN(c2ccccc2O)CC1` the “hERG current change (%, negative = inhibition) at 10uM” value was -10.9%.
With `CCOC(=O)c1c(CN(CC)CC)n(C)c2cc(Br)c(O)cc12.Cl` the “hERG current change (%, negative = inhibition) at 10uM” value was -73.6%.
In the case of `CCCCc1ccc(NC(=O)CSc2nnc(C)c(=O)n2N)cc1`, the “hERG current change (%, negative = inhibition) at 10uM” value was -23.9%.
`CN(CC(=O)NC1CC(C)(C)NC(C)(C)C1)S(=O)(=O)c1ccc(Br)cc1` was tested, and the “hERG current change (%, negative = inhibition) at 10uM” value was -2.22%.
`O=C(CCC(=O)N1CCSc2ccccc21)NCCc1ccccc1` was tested, and the “hERG current change (%, negative = inhibition) at 10uM” value was -30.5%.
In the case of `COc1ccc(N2CCN(C(=O)CSc3ccc([N+](=O)[O-])cc3)CC2)cc1`, the “hERG current change (%, negative = inhibition) at 10uM” value was -68.4%.
In the case of `COc1ccc(-c2nn(-c3ccccc3)cc2C(=O)NCC2CCCO2)cc1` (stereo not drawn), the “hERG current change (%, negative = inhibition) at 10uM” value was -0.557%.
For `CCOC(=O)C1CCN(Cc2cn[nH]c2-c2ccccc2)CC1.O=C(O)C(=O)O`, the “hERG current change (%, negative = inhibition) at 10uM” value was -9.8%.
`O=C(COc1ccc(-c2ccccc2)cc1)N1CCN(C(=O)c2cccs2)CC1` was tested, and the “hERG current change (%, negative = inhibition) at 10uM” value was -41.8%.
`O=C1CC(N2CCSCC2)C(=O)N1c1cccc(Br)c1` (stereo not drawn) was tested, and the “hERG current change (%, negative = inhibition) at 10uM” value was -3.54%.
With `Cl.OCCN1CCN(CC(O)COCC2COc3ccccc3O2)CC1` (stereo not drawn) the “hERG current change (%, negative = inhibition) at 10uM” value was 33.4%.
`COc1ccccc1C(=O)NCC(=O)NCCC(c1ccccc1)c1ccccc1` was tested, and the “hERG current change (%, negative = inhibition) at 10uM” value was -64.4%.
With `COc1ccc(CCNC(=O)c2cccs2)cc1` the “hERG current change (%, negative = inhibition) at 10uM” value was 10.9%.
`CCCN(CC(=O)Nc1ccccc1OC)C(=O)CCNC(=O)c1ccccc1OC` was tested, and the “hERG current change (%, negative = inhibition) at 10uM” value was -2.16%.
For `O=C(Cc1ccc([N+](=O)[O-])cc1)N1CCN(c2ccc([N+](=O)[O-])cc2)CC1`, the “hERG current change (%, negative = inhibition) at 10uM” value was -73.7%.
In the case of `Cc1cccn2c(=O)c3cc(C(=O)N4COCC4(C)C)sc3nc12`, the “hERG current change (%, negative = inhibition) at 10uM” value was 0.269%.
In the case of `COc1ccc(/C(O)=C2/C(=O)C(=O)N(CCN(C)C)C2c2ccc(F)cc2)cc1Cl` (stereo not drawn), the “hERG current change (%, negative = inhibition) at 10uM” value was 13.8%.
`CC(=O)N(CCC1(C(C)C)CCOC(C)(C)C1)C(C)c1cccs1` (stereo not drawn) was tested, and the “hERG current change (%, negative = inhibition) at 10uM” value was -2.41%.
In the case of `C=CCn1cc(C(=O)NCCCOC)c(=O)c2cc(S(=O)(=O)N3CCC(C)CC3)ccc21`, the “hERG current change (%, negative = inhibition) at 10uM” value was -32.9%.
`O=C(C1CCCO1)N1CCN(C(=S)Nc2ccc(Cl)c(Cl)c2)CC1` (stereo not drawn) was tested, and the “hERG current change (%, negative = inhibition) at 10uM” value was -30.2%.
With `COc1ccc(C(=O)Nc2cccc(-c3ccc4nncn4n3)c2)cc1OC` the “hERG current change (%, negative = inhibition) at 10uM” value was 8.84%.
In the case of `Cc1nn(C)c(Cl)c1CN1CCCC(CO)(Cc2cccc(Cl)c2)C1` (stereo not drawn), the “hERG current change (%, negative = inhibition) at 10uM” value was -59.8%.
With `Cn1c(=O)c2c(SCc3ccccn3)nc(C3CC3)nc2n(C)c1=O` the “hERG current change (%, negative = inhibition) at 10uM” value was 6.51%.
For `COc1ccc(CN(CC(=O)NCCc2ccccc2)C(=O)CCC(=O)Nc2ccccn2)cc1`, the “hERG current change (%, negative = inhibition) at 10uM” value was -27.1%.
`COc1cccc(CN(CC(=O)NCc2ccco2)C(=O)CNS(=O)(=O)c2ccccc2)c1` was tested, and the “hERG current change (%, negative = inhibition) at 10uM” value was -53.1%.
In the case of `CN(/N=C/Cc1nnnn1-c1ccc(Cl)cc1)c1ccccc1`, the “hERG current change (%, negative = inhibition) at 10uM” value was -7.54%.
For `COc1ccc([N+](=O)[O-])cc1NC(=O)C1CCCN1S(=O)(=O)c1cccs1` (stereo not drawn), the “hERG current change (%, negative = inhibition) at 10uM” value was -18.1%.
`CSc1ccccc1C(=O)Nc1nc2ccccc2[nH]1` was tested, and the “hERG current change (%, negative = inhibition) at 10uM” value was 2.78%.
For `CCOC(=O)C(C(=O)NCC1CCCO1)C1CCCCC1` (stereo not drawn), the “hERG current change (%, negative = inhibition) at 10uM” value was 12%.
`CC(=O)N1CCC(N(CCN2CCOCC2)C(=S)Nc2c(C)cccc2C)CC1` was tested, and the “hERG current change (%, negative = inhibition) at 10uM” value was 8.51%.
In the case of `CC(=O)c1cccc(CN2CCN(Cc3ccc(F)cc3)C(CCO)C2)c1` (stereo not drawn), the “hERG current change (%, negative = inhibition) at 10uM” value was -32.9%.
In the case of `CCCn1c(SCC(=O)Nc2nnc(C)s2)nnc1-c1ccoc1C`, the “hERG current change (%, negative = inhibition) at 10uM” value was 3.4%.
`O=C(NCCN1CCOCC1)c1ccc(Cl)c(S(=O)(=O)N2CCCC2)c1` was tested, and the “hERG current change (%, negative = inhibition) at 10uM” value was -0.109%.
In the case of `COc1ccc(C(=O)CN2CCN(c3ncccn3)CC2)cc1.O=C(O)C(=O)O`, the “hERG current change (%, negative = inhibition) at 10uM” value was 5.13%.
With `COc1cc(C(CCN2CCN(c3ccccc3)CC2)c2c(OC)cc(OC)c3ccc(=O)oc23)cc(OC)c1OC` (stereo not drawn) the “hERG current change (%, negative = inhibition) at 10uM” value was -8.86%.
